Assay outcomes from PubChem.
An excerpt weighted towards active compounds, which were near 1.4% of everything screened.
Polio RdRp inh – poliovirus RNA polymerase inhibition; % elongation, % (compound at 16.7 µg/mL); 0.66% of 150,000 active; poliovirus polymerase elongation, fluorescence polarization; stronger effect = lower value; AID 588519; P03300; in the data active means % elongation below about 90%
MbtI inh – MbtI salicylate synthase inhibition; P9WFX0; purified MbtI enzyme, fluorescence intensity read-out; inhibition, % (no concentration beside the values); 0.89% of 100,000 active; in the data active means inhibition mostly above about 56%, no sharp cut-off; inactive means mostly below about 77%
Target sequence (P9WFX0 whole entry, looked up): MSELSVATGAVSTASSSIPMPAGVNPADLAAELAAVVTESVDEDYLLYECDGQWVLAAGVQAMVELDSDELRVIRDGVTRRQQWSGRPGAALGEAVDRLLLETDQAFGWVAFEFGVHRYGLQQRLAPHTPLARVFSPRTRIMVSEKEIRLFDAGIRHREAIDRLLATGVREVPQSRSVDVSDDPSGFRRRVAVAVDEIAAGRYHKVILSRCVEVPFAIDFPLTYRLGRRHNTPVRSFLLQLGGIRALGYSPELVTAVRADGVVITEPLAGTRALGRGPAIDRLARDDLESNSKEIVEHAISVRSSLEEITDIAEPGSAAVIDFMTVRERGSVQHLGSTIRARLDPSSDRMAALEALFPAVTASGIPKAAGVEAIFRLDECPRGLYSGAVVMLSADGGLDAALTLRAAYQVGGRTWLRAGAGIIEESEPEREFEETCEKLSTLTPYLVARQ
MenB inh – inhibitors of Mycobacterium tuberculosis MenB enzyme | P9WNP5 | MenB enzyme assay, absorbance read-out | inhibition, % (concentration not given with the values) | 0.43% of 100,000 active; in the data active means inhibition above about 21%, passing the limit was not always enough
Each line names hits and unclear results; the compound was inactive in the other large screens.

COc1ccc(Cc2nn3c(-c4ccccc4Br)nnc3s2)cc1	none
COc1ccc2nnnn2n1	none (no result: Polio RdRp inh, MenB inh)
S=C(c1cccc(OCc2ccccc2)c1)N1CCCCC1	MbtI inh 72.6
CCOC(=O)c1sc(NC(=O)C2c3ccccc3Oc3ccccc32)c(C(=O)OCC)c1C	none (no result: MbtI inh, MenB inh)
CCn1cc(C(=O)N2CCCCC2)c(=O)c2cc(S(=O)(=O)N3CCCC3)ccc21	none
O=C(CSc1ccc2nc(-c3ccccc3)cn2n1)Nc1ccccc1	Polio RdRp inh 87.0 (no result: MbtI inh, MenB inh)
C=CCN(C)C1CC(=O)N(c2ccc(C)c(Cl)c2)C1=O (centres undefined)	MbtI inh 94.5
CSc1nnc2n(/N=C/c3c[nH]c4ccccc34)cnn12	none (no result: MbtI inh)
CC(C(O)c1ccccc1)N(C)S(=O)(=O)c1ccc2ccccc2c1 (centres undefined)	none (no result: MenB inh)
CN1CCN(C(=S)c2cccc(OCc3ccccc3)c2)CC1	none
c1ccc(NCc2cccnc2)cc1	none
O=C(Nc1ccc2nc(N3CCOCC3)sc2c1)C1CCCN1C(=O)c1cccs1 (centres undefined)	none
CC(=O)OCCCc1nc2ccccc2n1C(C)=O	none (no result: MenB inh)
CSc1ccc(C=C2C(=O)c3ccccc3C2=O)cc1	none (no result: MenB inh)
CCCCCOc1ccc(C(=O)/C=C/C(=O)O)cc1	MbtI inh 63
Cc1ccc(-n2[nH]c(=O)c(N=O)c2O)cc1C	Polio RdRp inh 78.0
O=c1oc2c3c(ccc2c2ccccc12)OCN(Cc1ccccc1)C3	none
CCS(=O)(=O)C1=NSC2=NC(=O)/C(=C\c3ccco3)C(=N)N21	Polio RdRp inh 72.0
c1ccc(CNn2cn[n+](Cc3ccccc3)c2)cc1	none (no result: MenB inh)
O=C(O)CCC(=O)c1ccco1	none
O=C(/C=C/Sc1nc2ccccc2o1)c1ccccc1	MbtI inh 54.0
CC1=CC(=C2C(=O)c3ccccc3C2=O)C=C(C)N1CCN1CCOCC1	none (no result: Polio RdRp inh)
COC(=O)CSc1nc2c(cnn2-c2ccccc2)c(=O)[nH]1	none
Cc1cc(C)c(S(=O)(=O)Nc2cc(Cl)c3oc4c(c3c2)C(=O)CCC4)cc1C	none (no result: MbtI inh, MenB inh)
CS(=O)(=O)Nc1ccccc1C(=O)NC1CCCC1	none
CC1CCCCC1NC(=O)c1cn(-c2ccccc2)nc1-c1cccs1 (centres undefined)	none
O=C(COc1c(F)c(F)cc(F)c1F)C12CC3CC(CC(C3)C1)C2	none
CCC(=O)Nc1nnc(SCC(=O)N2CCCc3ccccc32)s1	none
Cc1ccc(NC(=O)CCC(=O)c2cccs2)cc1	none
O=C(Cc1ccccc1)c1cccs1	none (no result: MbtI inh)
O=c1cc(-c2c(F)c(F)c(F)c(F)c2F)oc2c(F)c(F)c(F)c(F)c12	Polio RdRp inh 90
CC(C)(O)C(C)(C)CCO	none
Cc1ccccc1-c1nc2scc(-c3cccs3)c2c(=O)o1	none
O=C(OCN1C(=O)c2ccccc2C1=O)c1ccc2c(c1)C(=O)N(Cc1ccco1)C2=O	none
CC(Sc1nc2sc3c(c2c(=O)[nH]1)CCCC3)C(=O)Nc1nccs1 (centres undefined)	none
Cc1cc2c(n1-c1ccc(C(=O)NCC3CCCO3)cc1)CCC(C)C2 (centres undefined)	none
O=C(CSc1nnc(-c2c[nH]c3ccccc23)o1)C12CC3CC(CC(C3)C1)C2	none
CC(C)(C)C(=O)NCC(c1ccco1)N1CCN(c2ccc(F)cc2)CC1 (centres undefined)	none
Nc1ccc(N2CCOCC2)c(N)c1	Polio RdRp inh 56.0
O=C1CCCC(O)=C1C1(O)C(=O)c2ccccc2C1=O	Polio RdRp inh 79.0
CN(C)S(=O)(=O)c1cccc(-c2nnc3n2N=C(c2ccccc2)C(CC(=O)O)S3)c1 (centres undefined)	Polio RdRp inh 75, MbtI inh 99
Cc1ccc(C)n1-c1cc(Cl)ccc1C(=O)O	Polio RdRp inh 84
COc1ccc(/C=N/n2cnnc2)cc1	none
CCOc1ccccc1NC(=O)c1c(NC(=O)C(C)Oc2cccc(Cl)c2)sc2c1CCCCC2 (centres undefined)	none (no result: MbtI inh, MenB inh)
CCC(C)N=C1NC(=O)C(CC(=O)NCc2ccccc2)S1 (centres undefined)	none
CC(CC(=O)O)C(=O)c1ccc(Cl)cc1 (centres undefined)	none (no result: MenB inh)
CCc1ccc(NC(=O)C(C)N2CCN(S(=O)(=O)c3ccc(C)cc3C)CC2)cc1 (centres undefined)	none
CC(C)CS(=O)(=O)C1=NN2C(=N)/C(=C\c3ccco3)C(=O)N=C2S1	none
Cc1cccc(NC(=O)Nc2cccc(C)c2)c1	none
O=C(O)CCN1C(=O)/C(=C/c2ccccn2)SC1=S	MbtI inh 74.5
CC(=O)O[C@]1(C(=O)CO)CCC2C3CCC4=CC(=O)CCC4(C)C3C(O)CC21C (some centres undefined)	none
Cc1ccc(NC(=O)c2oc3ccccc3c2C)cc1	none
O=C1CC2CCC(CN1)N2CC(=O)Nc1ccc(F)cc1 (centres undefined)	none
Cc1cccc2nc(-c3ccccn3)c(Nc3ccc(F)cc3)n12	none (no result: MbtI inh, MenB inh)
CN1CSC2=C(C#N)C(c3ccccc3)CC(=O)N2C1 (centres undefined)	MbtI inh 85.6
CCOC(=O)c1c(NC(=O)c2cc(C)on2)sc(C)c1C	Polio RdRp inh 78.0 (no result: MbtI inh, MenB inh)
Cc1ccc(Nc2nn(CN3CCOCC3)c(=S)s2)cc1	MbtI inh 89.7
CCOC(=O)c1c(NC(=O)c2cc(CC)on2)sc(C)c1C	Polio RdRp inh 90.0 (no result: MbtI inh, MenB inh)
C[n+]1c(CF)sc2ccccc21	MbtI inh 96.6 (no result: MenB inh)
Clc1ccc(CSc2ncccn2)cc1	none
O=C(O)Cc1ccc2c(c1)CCCC2	none
CCOc1ccc(N/C=C(\C#N)c2nc3ccccc3[nH]2)cc1	none
CC1(C)CC(=O)C2=C(C1)Nc1ccc3ncccc3c1C2c1ccc(O)c(O)c1 (centres undefined)	none
